Among the data in PubChem BioAssay (NCI) are growth values, retold here.

Compounds without any hit were thinned out: in the full panel of roughly 83,000, 20% have a hit.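 Single-concentration screen, 48 h exposure, 96-well plates. Endpoint: percent growth. Below 10 = active.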 Active and inactive are the calls of the source.

The test has as its system MALME-3M melanoma. Briefly: NCI-60 one-dose screen, 48 h (100 = growth as untreated, 0 = no growth, -100 = all killed). As to conditions: 10 µM unless noted.
Consider `O=C1NC(=O)c2c1c1c3cc(Br)ccc3[nH]c1c1oc3ccc(F)cc3c21`, for which the growth was -31.1% (active). As for `C#CCOc1ccc(/C=N/Nc2nc(-c3ccc(F)cc3)cs2)cc1OC`, the growth is 86.3% (inactive).

As to `O=C1NC(=O)/C(=C/c2ccccc2OCc2cc3ccccc3nc2Cl)S1`, the growth is 82.8% (inactive).

With `Cc1ccc(NCC(=O)Cn2cc(COc3ccc(C=Nc4cnc5ccccc5c4)cc3)nn2)cc1`, the growth is 102% (inactive). For `C/C(=N\N=C1/C(=O)Nc2ccccc21)c1ccc2c(c1)Nc1ccccc1S2`, the growth was 35.5% (inactive). For `C/C(=N\N=C1/C(=O)Nc2ccc(Cl)cc21)c1ccc2c(c1)Nc1ccccc1S2` the value was -19.6% (active); for `CCN(CC)c1ccnc(CNCCSC(c2ccccc2)(c2ccccc2)c2ccc(C)cc2)c1`, -93.1% (active); for `Cc1cc2c(cc1Cl)C(=O)/C(=C/c1ccccc1)O2`, -46.8% (active).

Turning to `COc1ccc(C(=O)/C=C/c2ccc(OCc3ccc(F)cc3)c(OC)c2)cc1OC`, the growth is 61.4% (inactive). As to `COc1cc(OC)c2c3nc4cc(C)c(C)cc4nc3n(CCN(C)C)c2c1`, the growth was -36.1% (active). With `N=C1N=C(SCc2nc3ccccc3[nH]2)NC(=O)/C1=C/c1ccc(Cl)cc1`, the growth was 96.4% (inactive).

On to `COc1ccc(C2CC(c3ccc(S(=O)(=O)NCCNc4nc(Nc5ccc(F)cc5)nc(N(C)C)n4)cc3)=Nc3c(N)nc(N)nc3N2)cc1` (centres undefined), for which the growth is 106% (inactive). For the compound `O=C(Cn1nc(-c2ccccc2)ccc1=O)N/N=C/c1ccc(N2CCOCC2)cc1`, the growth was 90.1% (inactive). For `CC1(C)CC[C@]2(C(=O)O)CC[C@]3(C)C(=CCC4[C@@]5(C)C[C@@H](O)[C@@H]6OC(c7cccc(Br)c7)OC[C@@]6(C)C5CC[C@]43C)C2C1` (some centres undefined), the growth was 73.9% (inactive).
